Source: PubChem BioAssay (National Center for Advancing Translational Sciences (NCATS))
Hits are enriched below; roughly 0.9% of the tested compounds scored in any of these assays.
RXFP1 antagonist: RXFP1 (human) relaxin receptor antagonism; AID 1259400; activity change, negative = inhibition, % at 57.5 µM; HEK293-RXFP1, relaxin-stimulated cAMP HTRF, 30 min; stronger effect = lower value; actives 0.59% (n = 350,000); Q9HBX9;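 active means activity change of -60% or lower, but not beyond a set lower limit; inconclusive means change between -60% and -40%, or beyond the set limit; inactive means change above -40%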
gsp antagonist: antagonizes gsp, the McCune-Albright syndrome mutation. gsp-mutant cells, cAMP HTRF, 30 min. Potency, µM (highest dose often 76.9 µM), usual class: inhibitors. actives 0.4% (n = 340,000); calls by dose curve; cell line not stated here;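 further: intracellular cAMP measured with PDE inhibitor Ro 20-1724 present during compound exposure; nearly all actives have a fitted effect of over 65% in size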
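HTRF cAMP read-out (cAMP-d2 plus anti-cAMP antibody-K in lysis buffer, 30 min RT). Before lysis, cells are exposed to compounds with […] for 30 min at 37C in DPBS containing Ca/Mg, BSA and Tween 20.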
gsp ag: activates gsp, the McCune-Albright syndrome mutation; actives 0.13% (n = 340,000); gsp mutant cells, cAMP HTRF, 30 min; Potency, µM (highest dose often 76.9 µM), actives largely listed as activators; active means well fitted activation curve with a large enough effect; inconclusive means small, poorly fitted or top-dose-only effect, or another doubt; inactive means no such curve, though single readings can be large or run the other way; cell line not stated here;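 further: phosphodiesterase inhibitor Ro 20-1724 added with compounds to block cAMP breakdown; nearly all actives have a fitted effect of over 60% in size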
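Cells stably selected in G418 were plated at 2000/well, grown 16-24 hr, then given compounds in DMSO with the PDE inhibitor […] (300 uM solution added) for 30 min at 37C; cAMP was read by HTRF.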
RXFP1 ag: RXFP1 (human) receptor agonism; Q9HBX9; HEK293T-RXFP1 cAMP TR-FRET, 30 min; response scale: percent of porcine relaxin response, buffer zero; Potency, µM (titrated, usually from 57.5 µM), usual class: activators; actives 0.3% (n = 370,000); AID 2676; active means well fitted activation curve with a large enough effect; inconclusive means small, poorly fitted or top-dose-only effect; further: nearly all actives have a fitted effect of over 60% in size
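cAMP rise read by TR-FRET after 30 min, 37C compound exposure (up to 58 uM) in RXFP1-transfected HEK293 cells with Ro 20174 present. EC50 from Hill-equation fits, with 29 nM porcine relaxin as 100% and buffer as basal.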
Each line names hits and unclear results; the compound was inactive in the other large screens.

Cc1ccn2c(c1)nc(=O)c1cc(S(=O)(=O)N3CCOCC3)ccc12	gsp ag inconclusive
COc1ccc(-c2nc3ccccc3o2)cc1NC(=O)c1cccc2c(Cl)cccc12	none (no result: gsp antagonist, gsp ag)
CCc1ccc(NC(=O)C2CCN(S(=O)(=O)c3c(C)noc3/C=C/N(C)C)CC2)cc1	RXFP1 antagonist -62
Cc1c(NS(=O)(=O)c2ccccc2)cc(C(C)C)c(O)c1S(=O)(=O)c1ccc(Cl)cc1	none (no result: RXFP1 antagonist, gsp antagonist, gsp ag)
COc1cc2cc(CCOC(=O)c3ccc(C#N)cc3)oc(=O)c2cc1OC	none (no result: RXFP1 antagonist, gsp ag)
CCN(CC)S(=O)(=O)c1ccc2c(c1)N(CC(=O)N1CCN(c3cccc(C)c3)C(C)C1)C(=O)CO2 (configuration not stated)	none (no result: gsp antagonist, gsp ag)
CC(C)[C@H](NC(=O)c1ccccc1)C(=O)OCC(=O)/C=C1/N(C)c2ccccc2C1(C)C	gsp antagonist 35µM
COc1ccc(OC)c(S(=O)(=O)NCCc2sc(C)nc2C)c1	none (no result: RXFP1 antagonist, gsp antagonist, gsp ag)
CCN1CCN(c2ncnc3c2cnn3-c2ccc(F)cc2)CC1	none (no result: gsp antagonist, gsp ag)
O=C(CO)[C@@H](O)[C@H](O)[C@@H](O)CO	none (no result: gsp antagonist, gsp ag, RXFP1 ag)
C[C@@H](O)[C@H]1C(=O)N2C(C(=O)O)=C([C@H]3CCCO3)S[C@H]12	none (no result: gsp antagonist, gsp ag, RXFP1 ag)
COc1ccccc1NC(=O)C1=C(C)Nc2nc(SCc3ccccc3)nn2C1c1ccccn1 (configuration not stated)	none (no result: RXFP1 antagonist, gsp antagonist, gsp ag)
COc1cc2c(cc1OC)C(C)N(C(=O)c1cc3c(s1)-c1c(C)cccc1OC3)CC2 (configuration not stated)	gsp antagonist 35µM (no result: RXFP1 antagonist)
CCC(=O)OCCNc1cc(Sc2nccn2C)c2nonc2c1[N+](=O)[O-]	RXFP1 antagonist -90
O=C(c1ccccc1O)N1N=C(c2ccccc2)CC1(O)C(F)(F)F (configuration not stated)	RXFP1 antagonist -76
Cc1ccc(C(=O)NNc2cc(N3CCCC3)nc(N3CCCC3)n2)cc1	RXFP1 antagonist -62.3
O=C(Nc1ccc(C(=O)N2CCCC2)cc1)c1ccccc1F	none
COCCNC(=S)N1CCN(c2nc(-c3ccc(F)cc3)cs2)CC1	gsp antagonist inconclusive
Cc1nnc(-c2ccc(Oc3ccc(Br)cc3)c([N+](=O)[O-])c2)o1	gsp antagonist 50µM
CCCCCCC(=O)Nc1cc2nc3c(nc2cc1C)c(=O)n(C)c(=O)n3C	none (no result: gsp antagonist, gsp ag)
O=C(CCN1C(=O)/C(=C\c2ccccc2Cl)SC1=S)Nc1cccnc1	RXFP1 antagonist inconclusive, gsp antagonist 35µM
CC(C)N=c1scc(-c2cccs2)n1/N=C/c1ccc(O)c(O)c1O	RXFP1 antagonist -63
COc1ccc(C2C=C(c3ccccc3)Nc3nc(NC(=O)/C=C/c4ccc(Cl)cc4)nn32)cc1 (configuration not stated)	none (no result: gsp antagonist, gsp ag)
CCOC(=O)c1cc(-c2ccccc2)n(CC(=O)N(C)c2ccc(OC)cc2)c1C	RXFP1 antagonist -74 (no result: gsp antagonist, gsp ag)
CCc1nc(N2CCN(C(=S)NCCCOC)CC2)c2c3c(sc2n1)CCCC3	gsp antagonist 7.1µM
O=c1oc2ccccc2c2c1C1O[C@](c3ccsc3)(Cc3ccccc31)O2	none (no result: RXFP1 antagonist, gsp antagonist, gsp ag)
CCN(CC)CCCNC(=S)N1CCN(c2nc(-c3ccc(F)cc3)cs2)CC1	RXFP1 antagonist -74
Cc1ccc(C(=O)Oc2ccc(C(O)CNC(C)(C)C)cc2OC(=O)c2ccc(C)cc2)cc1 (configuration not stated)	none (no result: gsp antagonist, gsp ag, RXFP1 ag)
O=C(NCc1ccccn1)c1nn(-c2ccccc2F)nc1CO	none (no result: gsp antagonist, gsp ag)
Cn1c2ccccc2c2nnc(SCC(=O)Nc3cccc(C(=O)O)c3)nc21	gsp ag 14.1µM, RXFP1 ag 15.8µM
CN(Cc1ccccc1)C(=O)c1ccccc1N(C)S(=O)(=O)c1ccccc1	RXFP1 antagonist -62
CCCOc1ccc(C(=O)Nc2ccc3oc(-c4ccc(N(C)C)cc4)nc3c2)cc1	RXFP1 ag 3.2µM (no result: gsp antagonist, gsp ag)
Cc1ccc(NC(=O)c2oc3ccccc3c2NC(=O)C2CCCCC2)cc1	none (no result: RXFP1 antagonist, gsp antagonist, gsp ag)
CCN(CC)C(=O)CSc1nnc2c3ccccc3n(C)c2n1	gsp ag 7.08µM, RXFP1 ag inconclusive
CCS(=O)(=O)c1ncc(Cl)c(C(=O)Nc2ccc(C)cc2)n1	RXFP1 antagonist -78, gsp antagonist inconclusive
Cc1nnc2c3ccccc3c(Cl)nn12	gsp ag 25.1µM, RXFP1 ag inconclusive
Cn1c(O)c(/C=N/NC(=O)c2cc3ccccc3cc2O)c2ccccc21	RXFP1 antagonist inconclusive, gsp antagonist 35µM
Cc1ccccc1N(C(=O)c1snc(C(N)=O)c1N)C(C(=O)NCc1ccccc1)c1ccc(O)cc1 (configuration not stated)	none
CCN=c1scc(-c2cccs2)n1/N=C/c1cc(OC)ccc1O	gsp antagonist inconclusive
Cc1noc(C)c1C(=O)OCC(=O)c1c(N)n(CC(C)C)c(=O)n(C)c1=O	gsp ag 32µM
COc1cc2c(cc1OC)C(C)N(C(=O)c1cc3c(s1)-c1ccccc1OC3)CC2 (configuration not stated)	none
NS(=O)(=O)c1ccc(-c2ccc(/C=C3\C(=O)Nc4ccccc43)o2)cc1	none (no result: RXFP1 antagonist, gsp antagonist, gsp ag)
COc1ccccc1Nc1c2c(nc3ccc(NC(=O)c4cccc(OC)c4OC)cc13)CCCC2	none (no result: gsp antagonist, gsp ag)
O=C(c1cccc(C(F)(F)F)c1)N1CCc2c([nH]c3ccccc23)C1C(F)(F)F (configuration not stated)	RXFP1 antagonist -92, gsp ag inconclusive
CCOC(=O)N1CCN(C(=O)c2cc3cc(Cl)ccc3[nH]2)CC1	gsp antagonist 50µM
Cc1onc(-c2ccccc2)c1-c1csc(N/N=C/c2ccccc2Cl)n1	RXFP1 antagonist inconclusive
